Laboratory results taken from PubChem BioAssay (NCI).
This is part of a sample that, as a whole, favours compounds with a hit. Of some 79,000 tested, about 15% had one in any assay. Active and inactive are the calls of the source. Rule as the data show it: active = growth inhibition above about 70%; inactive = the rest. Where a SMILES comes first, the peptide text is derived from it. [ ]: non-standard residue; d: D form. Nva = CCC[CH](N)C(=O)O

Columns and labels:
[1] = NCI Yeast Anticancer Drug Screen. Data for the rad50 strain (AID 155);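 also: 0% = growth of vehicle-only cultures of the same strain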; settings: S. cerevisiae rad50 strain growth inhibition, stronger effect = higher value
Method in brief: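 Compounds were tested on a yeast strain with an engineered DNA damage repair alteration; the reported value is growth inhibition normalised to vehicle treatment.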

[2] = NCI Yeast Anticancer Drug Screen. Data for the mec2-1 strain (AID 157); settings: S. cerevisiae mec2-1 strain, stronger effect = higher value
Method in brief: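 Test agents were screened against the mec2-1 yeast strain, with defined DNA repair or cell cycle alteration. Growth was scored as inhibition against vehicle-only controls.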

[3] = NCI Yeast Anticancer Drug Screen. Data for the sgs1 mgt1 strain (AID 161);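 also: 0% = growth of cultures given vehicle only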; settings: S. cerevisiae sgs1 mgt1 strain, stronger effect = higher value
Method in brief: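 Test agents were incubated with a DNA-repair-mutant yeast strain. Growth was then read and compared against vehicle-treated controls.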

[4] = NCI Yeast Anticancer Drug Screen. Data for the cln2 rad14 strain (AID 165);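 also: 0% = growth equal to vehicle treated cultures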; settings: S. cerevisiae cln2 rad14 strain, stronger effect = higher value
Method in brief: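 Growth of compound-exposed yeast (cln2 rad14 genotype) measured and expressed as inhibition relative to vehicle.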

[5] = NCI Yeast Anticancer Drug Screen. Data for the bub3 strain (AID 167); settings: S. cerevisiae bub3 mutant strain, stronger effect = higher value
Method in brief: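 Growth of a checkpoint-deficient yeast mutant is measured after compound exposure. Values represent inhibition relative to vehicle.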

[6] = NCI Yeast Anticancer Drug Screen. Data for the mlh1 rad18 strain (AID 175); settings: S. cerevisiae mlh1 rad18 strain growth inhibition, stronger effect = higher value
Method in brief: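 In this whole-cell yeast screen, a strain with altered DNA damage repair is challenged with compound, and its growth is measured against matched vehicle-treated controls.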

[7] = at 5.0 µM (retest, dose inferred, filed as 0.5)
[8] = at 50.0 µM (retest, dose inferred, filed as 5.0)

Measured: growth inhibition

c1ccc2c(c1)ccc1c2ccc2sc3ccccc3[n+]21
active: [1]; [7] 71% | [1]; [8] 94% | [1]; at 50.0 µM 92.3% | [2]; [8] 96% | [3]; [8] 93% | [3]; at 50.0 µM 91.2% | [4]; [8] 92% | [5]; [8] 92% | [5]; at 50.0 µM 73.5% | [6]; [7] 75% | [6]; [8] 96% | [6]; at 50.0 µM 91.3%
inactive: [2]; [7] 53% | [2]; at 50.0 µM 53.9% | [3]; [7] 59% | [4]; [7] 62% | [4]; at 50.0 µM 69.8% | [5]; [7] 54%

O=C(Nc1ccccc1[N+](=O)[O-])/C(=N/Nc1cccc(Cl)c1)c1c(O)c2ccccc2oc1=O
inactive: [1]; [7] 29% | [1]; [8] 29% | [2]; [7] 36% | [2]; [8] 36% | [3]; [7] 35% | [3]; [8] 35% | [4]; [7] 11% | [4]; [8] 11% | [4]; at 50.0 µM 43.2% | [5]; [7] 27% | [5]; [8] 27% | [6]; [7] 44% | [6]; [8] 44%
active: [1]; at 50.0 µM 87.1% | [2]; at 50.0 µM 79.5% | [3]; at 50.0 µM 89.5% | [5]; at 50.0 µM 78.8% | [6]; at 50.0 µM 70%

CCC[N+]1=C(/C=C/c2ccc3cccnc3c2O)C(C)(C)c2ccccc21
active: [1]; [8] 98% | [1]; at 50.0 µM 98.8% | [2]; [8] 98% | [2]; at 50.0 µM 99% | [3]; [8] 98% | [4]; [8] 98% | [4]; at 50.0 µM 98.9% | [5]; [8] 98% | [5]; at 50.0 µM 98.8% | [6]; [8] 98% | [6]; at 50.0 µM 97.8%
inactive: [1]; [7] 0% | [2]; [7] 0% | [3]; [7] 10% | [3]; at 50.0 µM 54% | [4]; [7] -15% | [5]; [7] 4% | [6]; [7] 25%

S=C(Nc1ccc(Cl)c(Cl)c1)SC1CCCCC1
inactive: [1]; [7] 17% | [1]; at 50.0 µM 47.2% | [2]; [7] 11% | [2]; at 50.0 µM 64.2% | [3]; [7] 11% | [4]; [7] -1% | [5]; [7] 17% | [6]; [7] 20%
active: [1]; [8] 96% | [2]; [8] 97% | [3]; [8] 98% | [3]; at 50.0 µM 87.1% | [4]; [8] 95% | [4]; at 50.0 µM 87.5% | [5]; [8] 96% | [5]; at 50.0 µM 83.3% | [6]; [8] 96% | [6]; at 50.0 µM 90%

CCCC(N)C(=O)NC(C(=O)O)C(C)C (stereo not given) (H-[Nva]-Val-OH; configuration not given here)
inactive: [1]; [7] -2% | [1]; [8] -11% | [1]; at 50.0 µM 38.1% | [2]; [7] -2% | [2]; [8] -3% | [2]; at 50.0 µM 51.9% | [3]; [7] 1% | [3]; [8] -5% | [3]; at 50.0 µM 17.1% | [4]; [7] 1% | [4]; [8] -5% | [5]; [7] 2% | [5]; [8] -3% | [5]; at 50.0 µM 62% | [6]; [7] -2% | [6]; [8] -9% | [6]; at 50.0 µM 8.4%
active: [4]; at 50.0 µM 86%

CC(C)c1cc(C(C)C)c(Cl)c(Cl)c1O (tested in a mixture with another compound)
active: [1]; at 50.0 µM 99.3% | [2]; [8] 100% | [2]; at 50.0 µM 99.5% | [3]; [8] 98% | [3]; at 50.0 µM 99.5% | [4]; [8] 73% | [4]; at 50.0 µM 98.9% | [5]; [8] 77% | [5]; at 50.0 µM 87.5% | [6]; at 50.0 µM 84.5%
inactive: [1]; [7] 1% | [1]; [8] 44% | [2]; [7] 3% | [3]; [7] 6% | [4]; [7] 5% | [5]; [7] 0% | [6]; [7] -1% | [6]; [8] 14%

COc1ccc(C(=O)C2C(=O)C(=O)OC2C2OC(=O)C(=O)C2C(=O)c2ccc(OC)cc2)cc1 (stereo not given)
inactive: [1]; [7] -1% | [1]; [8] 2% | [1]; at 50.0 µM -9.6% | [2]; [7] -3% | [2]; [8] -3% | [2]; at 50.0 µM -7.3% | [3]; [7] 0% | [3]; [8] 2% | [3]; at 50.0 µM -8.2% | [4]; [7] -4% | [4]; [8] 1% | [4]; at 50.0 µM -15.3% | [5]; [7] 0% | [5]; [8] -5% | [5]; at 50.0 µM 3.05% | [6]; [7] 0% | [6]; [8] -1% | [6]; at 50.0 µM -15.7%

C[n+]1c(-c2ccc(/C=N\NC(=O)c3cccc(C(=O)N/N=C/c4ccc(-c5cn6ccccc6[n+]5C)cc4)c3)cc2)cn2ccccc21
inactive: [1]; [7] -14% | [2]; [7] 27% | [3]; [7] 0% | [4]; [7] -4% | [5]; [7] 15% | [6]; [7] -14%
active: [1]; [8] 99% | [1]; at 50.0 µM 98% | [2]; [8] 99% | [2]; at 50.0 µM 98.5% | [3]; [8] 99% | [3]; at 50.0 µM 98.2% | [4]; [8] 99% | [4]; at 50.0 µM 97.7% | [5]; [8] 99% | [5]; at 50.0 µM 98% | [6]; [8] 99% | [6]; at 50.0 µM 98.5%

CC(=O)Nc1ccc(/C=N\NC(=O)c2ccco2)cc1
inactive: [1]; [7] -5% | [1]; [8] 4% | [1]; at 50.0 µM -7.6% | [2]; [7] -10% | [2]; [8] -7% | [2]; at 50.0 µM -2.6% | [3]; [7] -4% | [3]; [8] 5% | [3]; at 50.0 µM -1.1% | [4]; [7] -13% | [4]; [8] 1% | [4]; at 50.0 µM -3.1% | [5]; [7] -8% | [5]; [8] -12% | [5]; at 50.0 µM -8.45% | [6]; [7] -2% | [6]; [8] -12% | [6]; at 50.0 µM 0.4%

Cc1ccc2c(ccc3ccccc32)c1
active: [1]; at 50.0 µM 74.3% | [5]; at 50.0 µM 71%
inactive: [1]; [7] -23% | [1]; [8] 42% | [2]; [7] 1% | [2]; [8] 10% | [2]; at 50.0 µM 16.4% | [3]; [7] -7% | [3]; [8] 16% | [3]; at 50.0 µM 57.5% | [4]; [7] -25% | [4]; [8] -12% | [4]; at 50.0 µM 10.2% | [5]; [7] -15% | [5]; [8] 38% | [6]; [7] -67% | [6]; [8] 39% | [6]; at 50.0 µM 34.6%
